# Only some compounds are listed: those with a hit (about 2.8% of all), similar ones and a draw of the others.
# HSV augment = HSV replication enhancement; HSV replication augmentation in cells, fold increase; maximum fold increase; 220,000 tested, 0.005% active; AID 1956; in the data active = maximum fold increase above about 1.5; tested in PC3 cells
# EP2 modulator = EP2 receptor (human) modulation | P43116 | EP2-expressing cells, cAMP HTRF FRET, PGE2 co-stimulation | induction, % at 25 µM | 260,000 tested, 0.83% active;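 active = compounds whose cAMP rise, as percent of the full-agonist control response, exceeds 60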;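 also: rat C6 glioma line stably carrying human EP2 under a CMV promoter; the protocol text gives 20 µM as final concentration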
# Wee1 degr inh = blocks degradation of human Wee1 kinase; P30291; reporter increase, % at 5 µM; HeLa Luc-Wee1K328M stability, luciferase luminescence; 100% = proteasome inhibitor MG132 effect; 220,000 tested, 1.2% active; AID 1321;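 active = activation above the mean of all tested compounds plus 3 SD, set per screening run, cut at about 8.8% in these data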;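 also: cells exposed to compound for 20 h before luminescence read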
# Target sequence (P30291 whole entry K328M): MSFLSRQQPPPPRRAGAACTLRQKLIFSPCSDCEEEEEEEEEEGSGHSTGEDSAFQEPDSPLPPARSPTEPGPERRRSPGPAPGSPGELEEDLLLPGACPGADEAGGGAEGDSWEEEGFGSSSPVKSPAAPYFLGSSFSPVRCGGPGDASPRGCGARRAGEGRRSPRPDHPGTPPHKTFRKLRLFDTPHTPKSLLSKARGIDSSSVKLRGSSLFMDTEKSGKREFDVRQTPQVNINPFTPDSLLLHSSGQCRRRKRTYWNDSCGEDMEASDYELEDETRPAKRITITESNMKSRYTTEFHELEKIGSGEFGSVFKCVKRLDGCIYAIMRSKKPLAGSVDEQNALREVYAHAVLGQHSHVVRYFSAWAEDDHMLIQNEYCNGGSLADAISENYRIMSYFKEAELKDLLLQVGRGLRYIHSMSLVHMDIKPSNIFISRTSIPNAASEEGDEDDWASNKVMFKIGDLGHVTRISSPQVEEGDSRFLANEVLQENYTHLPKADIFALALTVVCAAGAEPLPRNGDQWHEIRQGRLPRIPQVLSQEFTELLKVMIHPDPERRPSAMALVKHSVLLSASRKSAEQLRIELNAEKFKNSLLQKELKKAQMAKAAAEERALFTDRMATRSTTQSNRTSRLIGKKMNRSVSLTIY
# NCF1 inh = blocks human p47phox regulatory protein of NADPH oxidases; inhibition, % at 24.7 µM; AID 1274; p47phox/p22phox peptide binding, fluorescence polarization, 2 h; 220,000 tested, 0.53% active; P14598;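 active = inhibition above about 30%, limit read from the data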
# Furin inhibitor = human furin inhibition | inhibition, % at 20 µM or 30 µM | P09958 | 220,000 tested, 0.061% active | purified furin, fluorogenic substrate cleavage; in the data active = inhibition above about 25%
# EP2 antag = inhibitors of human EP2 prostaglandin E2 receptor; P43116; C6 glioma cells expressing human EP2, cAMP TR-FRET; cells stimulated with saturating PGE2; inhibition, % at 25 µM; 260,000 tested, 0.52% active;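 active = percent inhibition above 40 after rounding to a whole number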;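 also: rat C6 glioma host cells with rolipram phosphodiesterase inhibitor present; the protocol text gives 20 µM as final concentration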
# A number is an active result; - = inactive; ? = inconclusive; . = not tested or not shown.
SMILES,HSV augment,EP2 modulator,Wee1 degr inh,NCF1 inh,Furin inhibitor,EP2 antag
CCNc1nc(NCC)nc(SCCOC(=O)c2ccccc2)n1,-,63,-,-,-,-
COc1ccccc1OCCN(C)C(=O)c1cnc(N(C)C)nc1,.,-,.,.,.,-
Cn1c(=O)c(=O)n(C)c2cc(S(=O)(=O)N3CCCC3C(=O)NCc3ccco3)ccc21 (centres undefined),-,-,9.0,-,-,-
CCOC(=O)c1cnc2c(-c3ccc(Cl)cc3)cnn2c1N,.,-,.,.,.,-
CCCC(=O)n1nc(-c2ccc(C)cc2)nc1NCc1ccco1,-,-,10.2,-,-,-
Cc1ccc(NC(=O)C2CCCN2C(=O)OC(C)(C)C)cc1C (centres undefined),-,-,10,-,-,-
CCOC(=O)/C=C(\C)Sc1cc(=O)oc2ccccc12,-,-,-,-,-,-
O=C(N/N=C/c1ccccc1)c1cc(-c2ccc3c(c2)OCO3)n[nH]1,-,-,-,-,-,-
Cc1oc(C)c(C(=O)O)c1C(=O)O,-,-,-,-,-,-
CC(C)n1c(=O)oc2cc(S(=O)(=O)NC(c3ccccc3)c3ccccc3)ccc21,.,-,.,.,.,-
COc1cc2c(cc1OC)CN(C(=O)c1cccc([N+](=O)[O-])c1)CC2,-,-,10,-,-,-
Cc1sc2ncnc(NCC(c3ccco3)N(C)C)c2c1C (centres undefined),-,-,-,-,-,-
COc1cc(/C=C2\SC(=S)N(NS(=O)(=O)c3ccc(C)cc3)C2=O)ccc1O,?,-,-,-,-,41
COc1cc(/C=C/c2[nH]c(=O)[nH]c(=O)c2[N+](=O)[O-])ccc1OCc1cccc(C)c1,.,-,.,.,.,-
COc1ccc(C(CC(=O)O)NC(=O)c2ccccc2)cc1OC (centres undefined),-,-,-,-,-,-
COc1ccc(OCC(=O)Nc2cc(-c3nc4ccccc4s3)ccc2Cl)cc1,.,-,.,.,.,-
CCC(CC)c1nnc(NC(=O)CCCOc2ccccc2)s1,.,62,.,.,.,-
Cc1nc(-c2ccccc2)cc(=O)[nH]1,-,-,-,-,-,-
COc1ccc(-n2c(COc3ccc4ccccc4c3)nnc2SCC(=O)NCc2ccco2)cc1,-,-,-,-,-,-
Cc1ncc(-c2ccncc2)c(C2CCCN(C(=O)N3CCOCC3)C2)n1 (centres undefined),.,-,.,.,.,.
CC1=NOC(=O)/C1=C\c1ccc(-c2cccc(Cl)c2)o1,-,-,-,-,-,109
CN(C1=C(N2CCCCC2)C(=O)c2ccccc2C1=O)c1ccccc1,-,64,-,-,-,-
C/C(=N\N(c1ccccc1)c1ccccc1)c1ccco1,-,61.7,-,-,-,-
Cc1cnc(NC(=O)c2cc3c(C)nn(-c4ccccc4)c3s2)s1,-,-,-,-,-,-
CCOc1cc(NC(=O)C2CCCO2)c(OCC)cc1NC(C)=O (centres undefined),-,-,-,103.2,-,-
SMILES,HSV augment,EP2 modulator,Wee1 degr inh,NCF1 inh,Furin inhibitor,EP2 antag
CCC(c1nnnn1C(C)(C)C)N(CCc1ccccc1C)Cc1cc2cc(C)ccc2[nH]c1=O (centres undefined),.,64.9,.,.,.,-
Cc1ccc(C2C(C#N)=C(N)SC(N)=C2C#N)o1,-,-,-,-,-,-
CC(=O)C1=C(O)C(=O)N(CCCNCCO)C1c1ccc(Cl)cc1 (centres undefined),.,-,.,.,.,-
O=S1(=O)CC(Oc2ccccc2)C1,.,-,.,.,.,-
CCOc1cc(-c2nn3cnnc3s2)cc(OCC)c1OCC,-,61.4,-,-,-,-
CCCOc1ccc(Cn2c(=O)oc3ccc(C)cc32)cc1OC,-,-,-,-,-,-
NS(=O)(=O)c1cc2c(cc1Cl)N[C@H](Cc1ccccc1)NS2(=O)=O,.,-,.,.,.,53.0
O=C(COC(=O)CCc1nc2ccccc2c(=O)[nH]1)Nc1ccccc1Cl,-,-,-,-,-,-
O=C(NCc1cccc(Cl)c1)c1ccc(-c2csnn2)cc1,-,-,-,115.5,-,-
COc1ccc(C)cc1NC(=O)CSC1=NCCS1,.,-,.,.,.,-
COc1cccc(/C=N/NC(=O)C(=O)N/N=C/c2cccc(OC)c2O)c1O,-,-,-,-,-,-
Cc1ccc(CSc2sc(C(=O)c3ccccc3)c(N)c2C#N)cc1,-,-,-,-,-,-
CCOc1cccc(C2C(C(=O)c3cccs3)=C(O)C(=O)N2c2nnc(C)s2)c1 (centres undefined),.,-,.,.,.,-
Cn1cnc([N+](=O)[O-])c1[Se]c1nc(N)nc2c1ncn2[C@H]1O[C@@H](CO)[C@H](O)[C@H]1O,.,-,.,.,.,42.2
